Experimental data taken from the OligoGym collection.

Molecular target: BOLA1
Experiment: pooled miR-30 sensor sort-seq; sequence = guide strand
Details: shRNA
Note: reference of the scale not given here.

Sequence | sensor-assay potency score (higher = more potent)
TGCGAAGCTCTAGCACCTCGGG | -1.19
TTGCGAAGCTCTAGCACCTCGG | -0.666
TAGTGAGTGATTCTTCTCTTTT | -0.956
TGAGAGTTCTCTCTCCACTGGG | -0.015
TAACATGGAACATCCGGGCTGC | 0.946
TAGGGGGCTCAGTCCCTCGAAA | -1.29
TGATTCTTCTCTTTTCTCGGGT | 0.0423

Molecular target: BOP1
Experiment: as above
Details: shRNA

Sequence | sensor-assay potency score (higher = more potent)
TTGTACACCATGCCATGGCAGA | -1.35
TTCGTCATCATCCTCACTGCTG | 0.313
AGGATCGTCCATCTTGTCCAGG | -2.16
TTGACGGGCACCAGCAAGGGGT | -1.16
TTGCTATCGTAGCTCCCACAGA | -1.14
TCTACATTCACCCTCATCTTGC | -0.893
TTGGGCATCAGCTTCTTGGTGA | 0.503
TTCCTGGATGAAGCGTCCGTAG | -1.83
ATCCAGGTCAAACCACACCAGC | -1.99
TTGATGGCGTGCACCATGCGAG | -1.27
TCAAACCACACCAGCTTGCTAT | -1.16
TAGTCAGGATCGTCCATCTTGT | -0.541

Molecular target: BRAP
Experiment: as above
Details: shRNA

Sequence | sensor-assay potency score (higher = more potent)
TTCTCTATCCGAACTATCTTGT | -0.12
TAGGAGATCATTTAGTTTGTGC | 0.0397
TAAATATGAATACTCTAACTGT | -0.208
TCTTCTATTGAGTTGAACTGGC | -0.232
TAATCGCTACTTTCTCTCCTGG | -0.199
TTTCCTGAACACCACACTCAAA | -1.71
TGACATACCGTCCACATCCTAT | -1.06
TTAGTAAATATGAATACTCTAA | -0.689
AAAACTATCCGCATCAGCCTGT | 0.418
TTTCTTTCCACAGACTGCTTTT | -0.773
TTTTACTTGCAACCAGTCGATG | -1.46
TTTAGCTGAGTGCACTTTCTTT | -0.371

Molecular target: BRD2
Experiment: as above
Details: shRNA

Sequence | sensor-assay potency score (higher = more potent)
TAATTTTGTGATAATCCGGTAG | 0.162
TTGGATTATATGCACAACTCGG | -1.15
TTGTTTTCAAGTCTCCTCTTAA | -0.54
TACATCAGCAGCAAACTCCTGT | 0.587
TTCTCATTCGCTTTCTTGGGGG | -0.27
TAGGACAATATCATCAGTGGGC | 0.486
TAAAATCTTGCATACACTCTGA | -0.097
TTATTTACAAGTTAGAATCAAC | -0.816
TTTCTCATTCGCTTTCTTGGGG | 0.425
